Measured values taken from the antibiotic and cytotoxicity screens of Wong et al. (2023).
Screen size: about 39,000 compounds; about 3,300 (8.5%) were called active. What follows is part of a selection rich in actives, with near analogues and random picks from the rest.

test system: HepG2; assay: cytotoxicity call (relative viability < 0.9); conditions: 10 µM

SMILES	cytotoxicity call
Cc1noc(C)c1NC(=O)Nc1ccc2c(c1)C(=O)N([C@H](C)CO)C[C@H](C)[C@@H](CN(C)S(=O)(=O)c1ccccc1)O2	inactive
CN1CCC(Nc2nc(Nc3ccc(Oc4ccccc4)cc3)c3c(O)ncc(Br)c3n2)CC1	active
C[C@@H]1CN([C@H](C)CO)C(=O)c2cc(C#Cc3cccc(F)c3)cnc2O[C@@H]1CN(C)Cc1ccccn1	inactive
C[C@H](CO)N1C[C@H](C)[C@@H](CN(C)Cc2ccc(Cl)c(Cl)c2)OCCCC[C@H](C)Oc2ccc(NS(=O)(=O)c3cccs3)cc2C1=O	inactive
O=C(C[C@@H]1CC=CCC[C@@H](Cc2ccc(F)cc2)C(=O)OC[C@H](Cc2c[nH]c3ccccc23)NC1=O)N[C@H](CO)Cc1ccccc1	active
NNC(=O)[C@@H](N)Cc1ccccc1	inactive
C[C@@H]1CN([C@@H](C)CO)C(=O)c2cc(NC(=O)Nc3cccc4ccccc34)ccc2O[C@@H](C)CCCCO[C@H]1CN(C)CC1CC1	inactive
COc1ccc(OCCC(=O)NN)cc1	inactive
COc1ccc(cc1)NC(=O)N1CC[C@]2(CC1)CN([C@@H](CO)c1[nH]c3cc(ccc3c12)OC)C(=O)CN1CCOCC1	inactive
O=C(CN1CCOCC1)N[C@@H]1CC[C@H](CCNC(=O)Nc2cc(F)ccc2F)O[C@H]1CO	inactive
COc1ccc(S(=O)(=O)Nc2ccc3c(c2)C(=O)N([C@@H](C)CO)C[C@H](C)[C@H](CN(C)Cc2ccc(C(=O)O)cc2)OCCCC[C@@H](C)O3)cc1	inactive
COc1ccc(S(=O)(=O)Nc2ccc3c(c2)C(=O)N([C@@H](C)CO)C[C@@H](C)[C@@H](CN(C)Cc2ccc4c(c2)OCO4)OCCCC[C@@H](C)O3)cc1	inactive
CON=C(C(=O)N[C@@H]1C(=O)N2C(C(=O)O)=C(CSc3nc(=O)c(O)nn3C)CS[C@H]12)c1csc(N)n1	inactive
C[C@H]1CN([C@@H](C)CO)C(=O)Cc2cc(NC(=O)Cc3ccccc3)ccc2O[C@H]1CN(C)Cc1ccc(C(F)(F)F)cc1	inactive
C[C@H]1CN([C@@H](C)CO)C(=O)c2cc(NC(=O)Nc3ccc(C(F)(F)F)cc3)ccc2O[C@@H]1CN(C)S(=O)(=O)c1ccc(F)cc1	inactive
CC(C)=CCC/C(C)=C/CO	inactive
COc1ccccc1NC(=O)N(C)C[C@H]1Oc2ncc(C#CCN(C)C)cc2C(=O)N([C@H](C)CO)C[C@H]1C	inactive
C[C@@H]1CN([C@H](C)CO)C(=O)Cc2cc(NS(=O)(=O)c3ccccc3)ccc2O[C@H]1CN(C)S(=O)(=O)c1cn(C)cn1	active
COc1ccccc1CNS(C)(=O)=O	inactive
C[C@@H]1CCCCO[C@H](CN(C)Cc2ccc3c(c2)OCO3)[C@H](C)CN([C@@H](C)CO)C(=O)c2cc(NC(=O)Nc3ccccc3)ccc2O1	inactive
C[C@@H]1CN([C@H](C)CO)C(=O)c2cc(NS(=O)(=O)c3ccc(F)cc3)ccc2O[C@H]1CN(C)CC1CC1	inactive
C[C@@H]1CN([C@H](C)CO)C(=O)c2cccc(NS(=O)(=O)c3cn(C)cn3)c2O[C@H]1CN(C)Cc1ccc(C(=O)O)cc1	inactive

SMILES	cytotoxicity call
Cc1cc2n(c(=O)c1C(N)=O)CCO2	inactive
NCC(=O)NCC(=O)O	inactive
C[C@@H]1CCCCO[C@H](CN(C)Cc2ccc(C(=O)O)cc2)[C@@H](C)CN([C@H](C)CO)C(=O)c2cc(NC(=O)C3CCCCC3)ccc2O1	inactive
CCCNC(=O)C[C@H]1CC[C@@H]2[C@@H](COc3ccc(NS(=O)(=O)c4ccccc4C)cc3C(=O)N2C)O1	inactive
C[C@H](CO)N1C[C@H](C)[C@H](CN(C)Cc2ccccc2)OCCCC[C@H](C)Oc2ccc(NC(=O)Nc3ccc(F)cc3)cc2C1=O	active
C[C@@H]1CN([C@@H](C)CO)C(=O)Cc2cc(NS(C)(=O)=O)ccc2O[C@@H]1CN(C)Cc1ccc(C(F)(F)F)cc1	inactive
COc1cccc(NC(=O)N2C[C@H](O)COC[C@@H]3O[C@@H](CC(=O)NCc4ccccc4F)CC[C@H]32)c1	inactive
C[C@@H]1CN([C@@H](C)CO)C(=O)c2cc(Br)cnc2O[C@@H]1CN(C)S(=O)(=O)c1ccc(F)cc1	inactive
O=C1C(O)=C(C2CCC(c3ccc(Cl)cc3)CC2)C(=O)c2ccccc21 (stereo unspecified)	active
C[C@H]1CN([C@@H](C)CO)C(=O)c2cccc(NS(=O)(=O)c3cn(C)cn3)c2O[C@H]1CN(C)C(=O)Nc1ccc(F)cc1	inactive
COc1ccc(NC(=O)Nc2ccc3c(c2)CC(=O)N([C@H](C)CO)C[C@H](C)[C@H](CN(C)C(=O)Nc2ccc(C(F)(F)F)cc2)O3)cc1	inactive
COCC(=O)N1C[C@H](C)[C@H](OC)CN(C)C(=O)c2cc(NC(=O)Nc3cccc(F)c3)ccc2OC[C@@H]1C	inactive
Cc1noc(C)c1NC(=O)N[C@@H]1CC[C@H](CC(=O)NCCCN(C)C)O[C@H]1CO	inactive
C[C@@H]1CCCCO[C@@H](CN(C)C(=O)CCC(F)(F)F)[C@H](C)CN([C@H](C)CO)C(=O)c2cc(NC(=O)NC3CCCCC3)ccc2O1	inactive
O=c1nc(C(F)(F)F)[nH]c2nc[nH]c12	inactive
C[C@H](CO)N1C[C@H](C)[C@@H](CN(C)C(=O)Nc2ccc(C(F)(F)F)cc2)OCCCC[C@H](C)Oc2ccc(NC(=O)CCC(F)(F)F)cc2C1=O	active
C[C@H]1CN([C@@H](C)CO)C(=O)Cc2cc(NC(=O)Nc3ccccc3)ccc2O[C@H]1CN(C)S(=O)(=O)c1cn(C)cn1	inactive
OCc1cncnc1	inactive
C[C@H](CO)N1C[C@H](C)[C@H](CN(C)C(=O)Nc2ccc(F)cc2)Oc2c(NS(=O)(=O)c3cn(C)cn3)cccc2C1=O	inactive
NCCC[C@@H](N)CC(=O)NC[C@H]1NC(=O)[C@@H](CO)NC(=O)[C@@H](N)CNC(=O)[C@H]([C@H]2CCN=C(N)N2)NC(=O)C(C=NC(N)=O)NC1=O (stereo partly specified)	inactive
C[C@H](CO)N1C[C@H](C)[C@H](CN(C)Cc2ccc(Oc3ccccc3)cc2)Oc2ccc(NS(=O)(=O)c3ccc(Cl)cc3)cc2CC1=O	active
